# A number with no mark means an inactive call. The rule behind the calls is not given here.
# Assay: compounds distorting NS3 helicase fluorescence signal – biochemical, NIH Clinical Collection, artefact control for HCV NS3 helicase inhibitor project (AID 743272);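 note: HCV NS3 helicase with a Cy5 labelled single stranded DNA probe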
# Conditions: fluorescence interference counterscreen, HCV NS3 helicase assay; stronger effect = lower value
smiles,measurement,value
CC#C[C@]1(O)CC[C@H]2[C@@H]3CCC4=CC(=O)CCC4=C3[C@@H](c3ccc(N(C)C)cc3)C[C@@]21C,fluorescence ratio,0.97
